GBA enhancer: GBA activity enhancers in patient fibroblasts, primary screen, cell-based; Lysosomal acid glucosylceramidase (Homo sapiens), P04062; L444P Gaucher fibroblasts, 4-MU-glucoside fluorescence, 3 days; activation, % at 10 µM; 30,000 compounds, 0.44% hits; in the data active means activation above about 65%;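 further: 0% = vehicle wells and 100% = positive control wells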
Starred values were filed as active, the others as inactive. The full list was thinned out, with hits kept by preference.

SMILES	GBA enhancer
CCOc1ccc(-c2nc(-c3ccc(OC)cc3)no2)cc1OCC	1
Cc1cc(OCc2nn[nH]n2)c2c(C)c(Cc3ccccc3)c(=O)oc2c1	10
Cn1c(NC(=O)C2CCCO2)cc(=O)n(C)c1=O (stereo unspecified)	-40
Cc1cc(-c2nnc(SCc3cccnc3)o2)no1	86*
Cc1cc(NC(=O)CSc2nc(-c3ccccc3)c(C#N)c(=O)[nH]2)no1	6
Cc1c(NC(=O)C(C)N2CC(C)OC(C)C2)c(=O)n(-c2ccccc2)n1C (stereo unspecified)	14
CCCn1c(SCC(=O)N2CCCCC2)nnc1-c1ccco1	-44
CCOC(=O)N1CCC(Nc2c(N3CCN(c4cccc(C(F)(F)F)c4)CC3)c(=O)c2=O)CC1	-10
CC(=O)C1=C(O)C=C(c2ccco2)CC1c1ccco1 (stereo unspecified)	-20
CCOc1cc(-c2noc(-c3ccncc3)n2)cc(Br)c1OC	0
C=CCNC(=O)CCCCC(=O)NCC=C	2
N#CCc1ccc(NC(=O)Nc2cccc(Cl)c2)cc1	70*
COCC(=O)N(C)C1(c2nnnn2CCOC(=O)Nc2cccc3ccccc23)CCCC1	-24
Cc1cc(-c2nnc(SCC(=O)NC3CCCC3)o2)no1	-14
Cc1cc(C(=O)OCn2nnc3ccccc3c2=O)c(C)n1-c1ccccc1	6
CC(=O)N(CC(C)(C)CC=C(C)C)c1ccccc1	-8
Cc1cc(NC(=O)CSc2nc3ccccc3[nH]2)no1	100*
CN(C)c1ccc(-c2nc3ccccc3n2C)cc1	81*
CC1CCN(Cc2nc3c(c(=O)n(C)c(=O)n3C)n2CCN2CCOCC2)CC1	2
COc1ccc(OC)c(S(=O)(=O)N2c3cc(F)ccc3CCC2C)c1 (stereo unspecified)	-7
COCCNC(=O)C(C)OC(=O)c1nsc(Cl)c1Cl (stereo unspecified)	-18
COCCNC(=O)c1cn(C)c(=O)c2cc(OC)c(OC)cc12	-37
O=C(Oc1ccccc1)c1cc2ccccc2o1	-3
OC(COCC1CC=CCC1)Cn1cnc2ccccc21 (stereo unspecified)	151*

Source: PubChem (The Scripps Research Institute Molecular Screening Center)
